{
  "source": "PubChem BioAssay AID720650",
  "about": "(Broad Institute, 2013)",
  "note": "The source made the active and inactive calls. The rule behind the calls is not given here.",
  "data": [
    {"assay": "C difficile toxins, biochemical counterscreen, UDPG substrate absence, confirmatory dose response (AID 720650)", "conditions": "series mostly up to 19.5 µM", "values": [
      {"compound": "CCCNC(=O)C[C@H]1CC[C@@H]2[C@H](COc3ccc(NC(=O)c4ccc(Cl)cc4)cc3C(=O)N2C)O1", "AC50": "> 39 µM (inactive)"},
      {"compound": "COC(=O)Cc1ccc(NC(=S)NCc2ccco2)cc1", "AC50": "inactive"},
      {"compound": "COCC(=O)N1CC[C@H]2[C@@H]1c1cc(-c3ccc(OC)cc3)ccc1N(C)[C@H]2CO", "AC50": "7.62 µM (active)"},
      {"compound": "O=C(COC(=O)c1ccc(F)cc1F)c1ccc[nH]1", "AC50": "inactive"},
      {"compound": "C/C(=N\\NC(N)=S)c1ccc2c(c1)OCCO2", "AC50": "inactive"},
      {"compound": "O=C(Nc1ccc(N2CCOCC2)c(Cl)c1)c1ccc(Cl)cc1", "AC50": "12.3 µM (active)"},
      {"compound": "COc1ccc(/C=N/n2c(-c3cc(C)[nH]n3)n[nH]c2=S)cc1OC", "AC50": "> 39 µM (inactive)"},
      {"compound": "COc1cc(Cn2nnc3ccccc32)ccc1O", "AC50": "15.8 µM (active)"},
      {"compound": "Cc1cccc(/C=C/c2onc(C)c2S(=O)(=O)N2CCC(C(=O)N3CCC(C)CC3)CC2)c1", "AC50": "inactive"},
      {"compound": "CC(C)(C)C(=O)C1=C(O)C(=O)N(c2ccccc2)C1c1ccccc1", "note": "(stereo unspecified)", "AC50": "> 39 µM (inactive)"},
      {"compound": "Cc1ccccc1NS(=O)(=O)c1ccc(OCC(=O)N2CCCCC2)cc1", "AC50": "inactive"},
      {"compound": "Cc1ccc(S(=O)(=O)Oc2ccccc2/C=C2\\SC(=O)NC2=O)cc1", "AC50": "inactive"},
      {"compound": "O=C(Nc1cc(S(=O)(=O)N2CCOCC2)ccc1N1CCOCC1)c1ccccc1Cl", "AC50": "> 39 µM (inactive)"},
      {"compound": "COc1ccc(CNCCc2ccc3c(c2)OCO3)cc1Br", "AC50": "inactive"},
      {"compound": "CNC(=O)C1CCN(S(=O)(=O)c2c(C)noc2/C=C/c2cccc(C)c2)CC1", "AC50": "inactive"},
      {"compound": "Nc1ccc(C(=O)c2ccc3c(c2)OCCO3)cc1N", "AC50": "11.9 µM (active)"}
    ]}
  ]
}
